# This is part of a sample that, as a whole, favours compounds with a hit. Of some 79,000 tested, about 15% had one in any assay. Unmarked numbers belong to inactive results. Active and inactive are the calls of the source. No stated cut-off is given here; in the data, active means growth inhibition above about 70%; inactive means the rest.
# Key:
# [1] = NCI Yeast Anticancer Drug Screen. Data for the rad52 strain (AID 147);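 further: 0% = growth of vehicle-treated control cultures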; details: S. cerevisiae rad52 mutant growth inhibition, stronger effect = higher value
# Method in brief: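 Inhibition of yeast growth, referenced to vehicle controls, was the measured output for a strain with defective DNA damage repair.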
# [2] = NCI Yeast Anticancer Drug Screen. Data for the wt1 strain (AID 149);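 further: 0% = growth of vehicle-treated wt1 cultures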; details: S. cerevisiae wt1 strain (SPY 50644) growth inhibition, stronger effect = higher value
# Method in brief: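 Growth inhibition read against vehicle controls after compound exposure of the wt1 yeast strain.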
# [3] = NCI Yeast Anticancer Drug Screen. Data for the rad50EPP+ strain (AID 151);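 further: 0% = growth of vehicle-treated control cultures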; details: S. cerevisiae rad50 mutant strain, stronger effect = higher value
# Method in brief: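 Genetically defined yeast (rad50EPP+, DNA damage repair alteration) is grown with compound, and inhibition of growth is expressed relative to vehicle-treated controls.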
# [4] = NCI Yeast Anticancer Drug Screen. Data for the rad50 strain (AID 155);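 further: 0% = growth of vehicle-only cultures of the same strain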; details: S. cerevisiae rad50 strain growth inhibition, stronger effect = higher value
# Method in brief: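 Readout: growth inhibition relative to vehicle-treated cultures. Compound exposure was carried out in a genetically defined yeast strain deficient in DNA damage repair.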
# [5] = NCI Yeast Anticancer Drug Screen. Data for the mec2-1 strain (AID 157); details: S. cerevisiae mec2-1 strain, stronger effect = higher value
# Method in brief: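 Each compound was tested on mec2-1 yeast, a strain altered in DNA damage repair or cell cycle control. Growth inhibition is reported relative to vehicle.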
# [6] = NCI Yeast Anticancer Drug Screen. Data for the rad14 strain (AID 159);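 further: 0% = growth of vehicle-treated control cultures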; details: S. cerevisiae rad14 strain growth inhibition, stronger effect = higher value
# Method in brief: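 Growth inhibition vs vehicle controls; genetically altered yeast strain (DNA damage repair defect) treated with test compounds.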
# [7] = NCI Yeast Anticancer Drug Screen. Data for the CLN2oe strain (AID 163);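 further: 0% = growth of vehicle-only control cultures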; details: S. cerevisiae CLN2oe strain, stronger effect = higher value
# Method in brief: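 First, the altered yeast strain was treated with each compound; second, its growth was measured; finally, inhibition was derived by comparison with vehicle controls.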
# [8] = NCI Yeast Anticancer Drug Screen. Data for the cln2 rad14 strain (AID 165);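 further: 0% = growth equal to vehicle treated cultures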; details: S. cerevisiae cln2 rad14 strain, stronger effect = higher value
# Method in brief: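 Test compounds were added to cln2 rad14 yeast cultures; inhibition of growth was then determined by comparison with vehicle treatment.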
# [9] = NCI Yeast Anticancer Drug Screen. Data for the bub3 strain (AID 167); details: S. cerevisiae bub3 mutant strain, stronger effect = higher value
# Method in brief: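 Readout: yeast growth inhibition, expressed relative to vehicle-only wells. The test organism is a mutant strain from a panel with lesions in DNA repair or checkpoint genes.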
# [10] = NCI Yeast Anticancer Drug Screen. Data for the wt2 strain (AID 169);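 further: 0% = growth of vehicle-treated yeast cultures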; details: S. cerevisiae wt2 strain growth inhibition, stronger effect = higher value
# Method in brief: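 The panel's yeast strains carry defined changes in DNA repair or cell cycle genes. Each strain is grown with compound, and growth loss is scored relative to vehicle.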
# [11] = NCI Yeast Anticancer Drug Screen. Data for the mlh1 strain (AID 171);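 further: 0% = growth of vehicle-treated control cultures of the same strain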; details: S. cerevisiae mlh1 strain growth inhibition, stronger effect = higher value
# Method in brief: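 Inhibition values reflect reduced yeast growth in the presence of compound, referenced to vehicle controls, using a strain chosen for its alteration in DNA repair or cell cycle control.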
# [12] = NCI Yeast Anticancer Drug Screen. Data for the sgs1 strain (AID 173);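 further: 0% = growth of vehicle-only control cultures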; details: S. cerevisiae sgs1 mutant, stronger effect = higher value
# Method in brief: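 Vehicle-treated cultures served as reference for growth inhibition of a yeast strain altered in DNA damage repair or cell cycle control after compound exposure.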
# [13] = NCI Yeast Anticancer Drug Screen. Data for the mlh1 rad18 strain (AID 175); details: S. cerevisiae mlh1 rad18 strain growth inhibition, stronger effect = higher value
# Method in brief: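 Inhibition values reflect reduced growth of mutant yeast versus vehicle-treated controls following compound exposure; the mutations affect DNA damage repair.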
# [14] = NCI Yeast Anticancer Drug Screen. Data for the rad18 strain (AID 177); details: S. cerevisiae rad18 mutant growth inhibition, stronger effect = higher value
# Method in brief: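 Steps: expose repair-mutant yeast to compound; measure growth; express as inhibition relative to vehicle control.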
# [15] = NCI Yeast Anticancer Drug Screen. Data for the mgt1 strain (AID 153); details: S. cerevisiae mgt1 mutant growth inhibition, stronger effect = higher value
# Method in brief: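 In the mgt1 strain, test compounds were added and growth inhibition was determined relative to vehicle-treated controls.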
# [16] = NCI Yeast Anticancer Drug Screen. Data for the sgs1 mgt1 strain (AID 161);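 further: 0% = growth of cultures given vehicle only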; details: S. cerevisiae sgs1 mgt1 strain, stronger effect = higher value
# Method in brief: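 Test agents were incubated with a DNA-repair-mutant yeast strain. Growth was then read and compared against vehicle-treated controls.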
# [17] = at 5.0 µM (retest, dose inferred, filed as 0.5)
# [18] = at 50.0 µM (retest, dose inferred, filed as 5.0)
smiles,measurement,setting,value
CN1CCN(c2ccc3nc(-c4ccc5nc(-c6ccc(O)cc6)[nH]c5c4)[nH]c3c2)CC1,growth inhibition,[1]; at 1.2 µM,8%
same,growth inhibition,[1]; at 3.7 µM,-1%
same,growth inhibition,[1]; at 11.0 µM,98% (active)
same,growth inhibition,[1]; at 33.0 µM,38%
same,growth inhibition,[1]; at 100.0 µM,98% (active)
same,growth inhibition,[2]; at 1.2 µM,3%
same,growth inhibition,[2]; at 3.7 µM,5%
same,growth inhibition,[2]; at 11.0 µM,98% (active)
same,growth inhibition,[2]; at 33.0 µM,98% (active)
same,growth inhibition,[2]; at 100.0 µM,97% (active)
same,growth inhibition,[3]; at 1.2 µM,-7%
same,growth inhibition,[3]; at 3.7 µM,-12%
same,growth inhibition,[3]; at 11.0 µM,83% (active)
same,growth inhibition,[3]; at 33.0 µM,97% (active)
same,growth inhibition,[3]; at 100.0 µM,97% (active)
same,growth inhibition,[4]; at 1.2 µM,6%
same,growth inhibition,[4]; at 3.7 µM,13%
same,growth inhibition,[4]; [17],88% (active)
same,growth inhibition,[4]; at 11.0 µM,98% (active)
same,growth inhibition,[4]; at 33.0 µM,98% (active)
same,growth inhibition,[4]; [18],99% (active)
same,growth inhibition,[4]; at 50.0 µM,99% (active)
same,growth inhibition,[4]; at 100.0 µM,98% (active)
same,growth inhibition,[5]; at 1.2 µM,-4%
same,growth inhibition,[5]; at 3.7 µM,-17%
same,growth inhibition,[5]; [17],63%
same,growth inhibition,[5]; at 11.0 µM,97% (active)
same,growth inhibition,[5]; at 33.0 µM,97% (active)
same,growth inhibition,[5]; [18],99% (active)
same,growth inhibition,[5]; at 50.0 µM,99% (active)
same,growth inhibition,[5]; at 100.0 µM,97% (active)
same,growth inhibition,[6]; at 1.2 µM,-16%
same,growth inhibition,[6]; at 3.7 µM,-16%
same,growth inhibition,[6]; at 11.0 µM,97% (active)
same,growth inhibition,[6]; at 33.0 µM,97% (active)
same,growth inhibition,[6]; at 100.0 µM,97% (active)
same,growth inhibition,[7]; at 1.2 µM,9%
same,growth inhibition,[7]; at 3.7 µM,6%
same,growth inhibition,[7]; at 11.0 µM,97% (active)
same,growth inhibition,[7]; at 33.0 µM,98% (active)
same,growth inhibition,[7]; at 100.0 µM,98% (active)
same,growth inhibition,[8]; [17],45%
same,growth inhibition,[8]; [18],99% (active)
same,growth inhibition,[8]; at 50.0 µM,97.8% (active)
same,growth inhibition,[9]; at 1.2 µM,-10%
same,growth inhibition,[9]; at 3.7 µM,-1%
same,growth inhibition,[9]; [17],84% (active)
same,growth inhibition,[9]; at 11.0 µM,97% (active)
same,growth inhibition,[9]; at 33.0 µM,98% (active)
same,growth inhibition,[9]; [18],99% (active)
same,growth inhibition,[9]; at 50.0 µM,99.2% (active)
same,growth inhibition,[9]; at 100.0 µM,97% (active)
same,growth inhibition,[10]; at 1.2 µM,-17%
same,growth inhibition,[10]; at 3.7 µM,-27%
same,growth inhibition,[10]; at 11.0 µM,97% (active)
same,growth inhibition,[10]; at 33.0 µM,98% (active)
same,growth inhibition,[10]; at 100.0 µM,98% (active)
same,growth inhibition,[11]; at 1.2 µM,-10%
same,growth inhibition,[11]; at 3.7 µM,-15%
same,growth inhibition,[11]; at 11.0 µM,98% (active)
same,growth inhibition,[11]; at 33.0 µM,97% (active)
same,growth inhibition,[11]; at 100.0 µM,97% (active)
same,growth inhibition,[12]; at 1.2 µM,-5%
same,growth inhibition,[12]; at 3.7 µM,2%
same,growth inhibition,[12]; at 11.0 µM,98% (active)
same,growth inhibition,[12]; at 33.0 µM,98% (active)
same,growth inhibition,[12]; at 100.0 µM,97% (active)
same,growth inhibition,[13]; [17],71% (active)
same,growth inhibition,[13]; [18],99% (active)
same,growth inhibition,[13]; at 50.0 µM,99.2% (active)
same,growth inhibition,[14]; at 1.2 µM,-12%
same,growth inhibition,[14]; at 3.7 µM,-29%
same,growth inhibition,[14]; at 11.0 µM,97% (active)
same,growth inhibition,[14]; at 33.0 µM,97% (active)
same,growth inhibition,[14]; at 100.0 µM,97% (active)
Cc1cccc[c]1[Sn]([Cl])([S]/C(C#N)=N/N=C/c1ccc(N(C)C)cc1)[c]1ccccc1C,growth inhibition,[2]; at 1.2 µM,-4%
same,growth inhibition,[2]; at 3.7 µM,-3%
same,growth inhibition,[2]; at 11.0 µM,-8%
same,growth inhibition,[2]; at 33.0 µM,35%
same,growth inhibition,[2]; at 100.0 µM,48%
same,growth inhibition,[3]; at 1.2 µM,0%
same,growth inhibition,[3]; at 3.7 µM,-1%
same,growth inhibition,[3]; at 11.0 µM,0%
same,growth inhibition,[3]; at 33.0 µM,12%
same,growth inhibition,[3]; at 100.0 µM,13%
same,growth inhibition,[15]; at 1.2 µM,-3%
same,growth inhibition,[15]; at 3.7 µM,-6%
same,growth inhibition,[15]; at 11.0 µM,-8%
same,growth inhibition,[15]; at 33.0 µM,37%
same,growth inhibition,[15]; at 100.0 µM,91% (active)
same,growth inhibition,[4]; at 1.2 µM,-3%
same,growth inhibition,[4]; at 3.7 µM,-1%
same,growth inhibition,[4]; [17],40%
same,growth inhibition,[4]; at 11.0 µM,12%
same,growth inhibition,[4]; at 33.0 µM,67%
same,growth inhibition,[4]; [18],89% (active)
same,growth inhibition,[4]; at 50.0 µM,97.4% (active)
same,growth inhibition,[4]; at 100.0 µM,94% (active)
same,growth inhibition,[5]; at 1.2 µM,2%
same,growth inhibition,[5]; at 3.7 µM,-1%
same,growth inhibition,[5]; [17],9%
same,growth inhibition,[5]; at 11.0 µM,8%
same,growth inhibition,[5]; at 33.0 µM,51%
same,growth inhibition,[5]; [18],90% (active)
same,growth inhibition,[5]; at 50.0 µM,98.2% (active)
same,growth inhibition,[5]; at 100.0 µM,93% (active)
same,growth inhibition,[6]; at 1.2 µM,-1%
same,growth inhibition,[6]; at 3.7 µM,3%
same,growth inhibition,[6]; at 11.0 µM,11%
same,growth inhibition,[6]; at 33.0 µM,58%
same,growth inhibition,[6]; at 100.0 µM,93% (active)
same,growth inhibition,[16]; [17],37%
same,growth inhibition,[16]; [18],92% (active)
same,growth inhibition,[16]; at 50.0 µM,98.3% (active)
same,growth inhibition,[7]; at 1.2 µM,0%
same,growth inhibition,[7]; at 3.7 µM,0%
same,growth inhibition,[7]; at 11.0 µM,2%
same,growth inhibition,[7]; at 33.0 µM,53%
same,growth inhibition,[7]; at 100.0 µM,94% (active)
same,growth inhibition,[8]; [17],25%
same,growth inhibition,[8]; [18],89% (active)
same,growth inhibition,[8]; at 50.0 µM,97.1% (active)
same,growth inhibition,[9]; at 1.2 µM,-8%
same,growth inhibition,[9]; at 3.7 µM,-6%
same,growth inhibition,[9]; [17],34%
same,growth inhibition,[9]; at 11.0 µM,0%
same,growth inhibition,[9]; at 33.0 µM,46%
same,growth inhibition,[9]; [18],92% (active)
same,growth inhibition,[9]; at 50.0 µM,97.2% (active)
same,growth inhibition,[9]; at 100.0 µM,89% (active)
same,growth inhibition,[10]; at 1.2 µM,-1%
same,growth inhibition,[10]; at 3.7 µM,-2%
same,growth inhibition,[10]; at 11.0 µM,-6%
same,growth inhibition,[10]; at 33.0 µM,32%
same,growth inhibition,[10]; at 100.0 µM,89% (active)
same,growth inhibition,[11]; at 1.2 µM,3%
same,growth inhibition,[11]; at 3.7 µM,-5%
same,growth inhibition,[11]; at 11.0 µM,-4%
same,growth inhibition,[11]; at 33.0 µM,35%
same,growth inhibition,[11]; at 100.0 µM,90% (active)
same,growth inhibition,[12]; at 1.2 µM,-1%
same,growth inhibition,[12]; at 3.7 µM,-3%
same,growth inhibition,[12]; at 11.0 µM,-1%
same,growth inhibition,[12]; at 33.0 µM,66%
same,growth inhibition,[12]; at 100.0 µM,94% (active)
same,growth inhibition,[13]; [17],47%
same,growth inhibition,[13]; [18],86% (active)
same,growth inhibition,[13]; at 50.0 µM,98.4% (active)
same,growth inhibition,[14]; at 1.2 µM,0%
same,growth inhibition,[14]; at 3.7 µM,-2%
same,growth inhibition,[14]; at 11.0 µM,10%
same,growth inhibition,[14]; at 33.0 µM,61%
same,growth inhibition,[14]; at 100.0 µM,92% (active)

# — PubChem BioAssay (NCI)
